Sampled rows, rich in hits. Any-hit rate of the full collection: about 22%.
CYP2C19 inhib = blockers of cytochrome P450 2C19 activity – biochemical, luminescence, ADME assay, primary screen | AID 778, 2007 | CYP2C19 Supersomes, luciferin-H EGE luminescence, 30 min | inhibition, % at 5 µM | 21% of 96,000 active;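 active means CYP2C19 inhibition above a set limit at 5 µM in the primary screen, cut at about 50% in these data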
CYP2C19 act = human CYP2C19 activators, primary screen, biochemical, luminescence; Cytochrome P450 2C19 (Homo sapiens), P33261; recombinant CYP2C19, luciferin-H EGE luminescence; active compounds read high; 0 = fully inhibited enzyme, 1 = untreated enzyme; activation factor at 5 µM; 96,000 tested, under 10 active; AID 1025, 2008;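 active means activation factor of at least 2 at 5 µM in the primary screen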
Measles CPE = compounds protecting cells from measles virus cytopathic effect, primary screen, measles RdRp inhibitor project, single point, MLSMR library, absorbance | Measles virus-infected cells, CPE protection | 1.5% of 140,000 active | AID 841, 2007 | protection (pct of control), % at 4 µM; in the data active means protection mostly above about 24%, no sharp cut-off; inactive means mostly below about 26%
CYP2C9 inh = blockers of cytochrome P450 2C9 activity – biochemical, luminescence, ADME assay, primary screen; 20% of 96,000 active; AID 777, 2007; CYP2C9 Supersomes, luciferin-H conversion; P11712; inhibition, % at 5 µM;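 active means blocking of liver enzyme CYP2C9 beyond about 50% at 5 µM, limit read from the data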
Target sequence (P11712 whole entry, looked up): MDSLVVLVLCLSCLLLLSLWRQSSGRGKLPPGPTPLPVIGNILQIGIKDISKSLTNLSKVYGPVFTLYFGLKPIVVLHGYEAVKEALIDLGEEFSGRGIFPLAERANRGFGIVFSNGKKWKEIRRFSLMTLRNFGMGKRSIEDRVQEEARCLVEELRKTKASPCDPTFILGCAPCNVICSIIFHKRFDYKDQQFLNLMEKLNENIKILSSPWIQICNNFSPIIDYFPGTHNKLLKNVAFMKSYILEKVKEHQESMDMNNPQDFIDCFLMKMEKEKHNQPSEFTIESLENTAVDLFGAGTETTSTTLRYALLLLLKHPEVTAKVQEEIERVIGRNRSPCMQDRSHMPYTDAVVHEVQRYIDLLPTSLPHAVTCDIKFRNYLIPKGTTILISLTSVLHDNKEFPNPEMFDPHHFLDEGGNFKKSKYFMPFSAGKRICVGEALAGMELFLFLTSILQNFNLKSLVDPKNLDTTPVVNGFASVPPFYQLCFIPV
CYP2C9 act = human CYP2C9 activators, primary screen, biochemical, luminescence. Cytochrome P450 2C9 (Homo sapiens), P11712. recombinant CYP2C9, luciferin-H conversion; active compounds read high; factor 1 = untreated enzyme, 0 = blocked. activation factor at 5 µM. 1.4% of 96,000 active. AID 1024, 2008;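 active means activation factor of 2 or more for CYP2C9 at a 5 µM dose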
Numbers stand for hits; n = inactive; x = no result shown.

SMILES	CYP2C19 inhib	CYP2C19 act	Measles CPE	CYP2C9 inh	CYP2C9 act
S=c1[nH]nc(Cc2cccc3ccccc23)n1-c1ccccc1	n	n	n	90	n
Cc1cc(C)n(C(=O)CCNC(=O)c2ccccc2Br)n1	n	n	n	n	2.1
CCn1cc(/C=N\NC(=O)c2ccc(F)cc2)cn1	x	x	29	x	x
CCOC(=O)N1CCN(S(=O)(=O)c2ccc(F)cc2)CC1	n	n	n	n	n
CCn1c(SCC(=O)N2CCN(c3ccccc3F)CC2)nnc1-c1ccoc1C	53.6	n	n	52.9	n
COC(=O)c1ccccc1NC(=O)CNc1cc(Cl)ccc1N1CCOCC1	84.0	n	n	94.5	n
CCCOC(=O)Oc1ccc2c(=O)c(Oc3cc(C)cc(C)c3)coc2c1	x	x	20	x	x
COc1ccccc1C(=O)NCCC(=O)N1CC(=O)Nc2ccccc21	n	n	n	n	2
CC1CCCCN1C(=O)Cn1cc(C(=O)c2ccco2)c2ccccc21 (configuration not stated)	83	n	n	68	n
Cc1cc(NC(=O)CSc2ccc3nnc(-c4cccc(F)c4)n3n2)no1	n	n	n	n	n
N#Cc1ccc(-n2nccc2-c2cnc3n(c2=O)CCS3)cc1	92	n	41	n	n
CCOC(=O)N1CCN(C(=O)CSc2nnc(-c3ccccc3OC)o2)CC1	n	n	n	n	2.2
COC(=O)Cc1cc(OC)c(OC)cc1Cc1cc(OC)c(OC)cc1CC(=O)OC	88	n	n	n	n
CCN(CC)C(=O)CSc1nc2cccnc2n1-c1ccccc1OC	n	n	n	n	n
O=C(CSc1nc2ccccc2[nH]1)NC(=O)NCc1ccco1	57	n	n	n	n
COc1ccccc1-c1cc(-c2ccccc2)nc(SC(C(N)=O)c2ccccc2)c1C#N (configuration not stated)	n	n	n	n	n
Cc1nnc(SCC(=O)N2CC(=O)Nc3ccccc32)n1Cc1ccccc1	n	n	n	n	n
Cc1ccc(C(=O)OCC(=O)NC(=O)c2cccn2C)cc1	n	n	n	n	n
COc1cc(C=O)ccc1OCCOCCOc1ccccc1Cl	n	n	n	n	n
CC(C)=CC(=O)Nc1nnc(-c2cccnc2)s1	87	n	n	n	n
O=C(CSc1cc(Cl)ccc1Cl)NCC(=O)Nc1ccc(F)c(F)c1F	x	x	n	x	x
CCC(C)[C@H](NC(=O)CCn1nnc2ccccc2c1=O)C(=O)O (some centres not stated)	x	x	n	x	x
CCCOc1cccc(C(=O)N(Cc2ccco2)C2CCS(=O)(=O)C2)c1 (configuration not stated)	x	x	n	x	x
CCOC(=O)CC(=O)CSc1nc(C)cc(C)c1C#N	69.8	n	n	n	n
CCOC(=O)c1csc(NC(=O)C2CCCCC2)n1	n	n	n	n	n
SMILES	CYP2C19 inhib	CYP2C19 act	Measles CPE	CYP2C9 inh	CYP2C9 act
Cc1ccccc1-n1nnnc1-c1ccccc1	70	n	n	n	n
COc1cc(OC)cc(-c2nnc(SCC(=O)N(Cc3ccccc3)C(C)(C)C)o2)c1	78	n	n	n	n
COC(=O)c1ccccc1NC(=O)Cn1c(=O)oc2ccc(Cl)cc21	74.2	n	n	n	n
CC(C)OC(=O)CSc1nc(-c2ccc(F)cc2)cc(C(F)(F)F)n1	x	x	n	x	x
COc1ccccc1C(=O)Nc1ccc2c(c1)nc(CCNC(C)=O)n2C	n	n	n	n	n
Cc1ccc(CCNC(=O)CS(=O)Cc2nc(-c3cccc(C)c3)oc2C)cc1 (configuration not stated)	64	n	n	70	n
O=[N+]([O-])c1ccc(O)c(-c2nc(-c3ccccc3)c(-c3cccs3)[nH]2)c1	n	n	n	92	n
CCC(=O)c1ccc(N2CCCC2)c(F)c1	x	x	n	x	x
CCn1c(COc2ccccc2)nc2ccccc21	x	x	n	x	x
CCc1ccc(N2C(=O)c3sc4nnc(-c5ccccc5)c(=O)n4c3C2=O)cc1	n	n	n	63.6	n
Cn1cnnc1Sc1ccc(C(=O)NCCC(c2ccccc2)c2ccccc2)cc1[N+](=O)[O-]	x	x	n	x	x
O=C(C1CCC1)N1CCc2cc(S(=O)(=O)NC3CCCC3)ccc21	71.5	n	n	82.9	n
O=C(Cn1cnc2ccccc2c1=O)NCc1ccc2c(c1)OCO2	n	n	n	n	n
O=C(NCCc1ccccc1)c1cccnc1	n	n	n	n	n
CC(C)Cn1cc(C(=O)N2CCOCC2)c2c3ccccc3n(C)c2c1=O	n	n	40	n	n
COc1ccccc1NC(CC(=O)c1ccccc1)C(=O)OCC(=O)c1ccc(C)cc1 (configuration not stated)	x	x	n	x	x
Cn1cc(S(=O)(=O)N2CCN(c3ccccc3F)CC2)c(=O)n(C)c1=O	n	n	n	n	n
COc1ccccc1C(=O)CSc1n[nH]c(N)n1	n	n	n	n	3
CCn1ncc(/C=N\NC(=O)c2cc(-c3ccc(C)cc3C)nc3ccccc23)c1C	89.6	n	n	96.8	n
CCOC(=O)C1C(=O)NC(c2ccccc2)=NC1c1ccc(Cl)cc1 (configuration not stated)	57	n	n	n	n
Cc1ccc(Nc2nnc(SCc3cc(=O)n4cc(C)ccc4n3)s2)cc1	x	x	n	x	x
Cn1c(=O)c2c(nc(-n3ccnc3)n2Cc2ccccc2)n(C)c1=O	n	n	n	n	n
CCOC(=O)CC1=C(C#N)C(c2cccnc2)C(C(=O)OCC)=C(N)O1 (configuration not stated)	73	n	n	75	n
O=C(Cn1[nH]c(=O)c2ccccc2c1=O)Nc1ccc2c(c1)CCC2	n	n	n	n	n
COc1ccc(C)cc1NC(=O)C(=O)NCc1ccncc1	n	n	n	78	n
SMILES	CYP2C19 inhib	CYP2C19 act	Measles CPE	CYP2C9 inh	CYP2C9 act
C=CCOC(=O)C1=C(C)NC(SCC(=O)Nc2ccccc2)=C(C#N)C1c1ccco1 (configuration not stated)	60	n	n	72	n
Cc1ccc2c(c1)C(=O)C(=O)N2CC(=O)OC(C)C	n	n	n	n	n
CCOC(=O)c1cnc2ccc(OCC)cc2c1NCc1ccccc1	x	x	n	x	x
O=C(CCSCCC(=O)NCCN1CCOCC1)NCCN1CCOCC1	n	n	n	84.0	n
O=C(Cc1ccccc1Cl)NCCCn1ccnc1	x	x	n	x	x
CC(=O)Nc1ccc(S(=O)(=O)N2CCN(C(C)CCc3ccccc3)CC2)cc1 (configuration not stated)	n	n	n	55.5	n
COc1ccc(NCc2n[nH]nc2-c2ccccc2)cc1Cl	96.9	n	n	86.0	n
O=C(c1ccco1)N1CCN(S(=O)(=O)c2ccc(Cl)s2)CC1	n	n	n	n	n
